Inconclusive results are not listed. Active and inactive are the calls of the source. Calls come from the whole dose curve; as a rule, active = well fitted activation curve with a large enough effect in the repeat runs; inconclusive = weak or mixed curves; inactive = flat fitted curve, though single readings scatter.
% is set by controls: 0 for no effect and ±100 for the full control effect; potency is the fitted concentration of half-maximal effect.

The assay can be described thus: A CellTox Green Cytotoxicity Assay to monitor cytotoxicity in HEK293 cells - 16 hour (AID 1224888). Note: nearly all actives have a fitted effect of over 35% in size. Conditions: CellTox Green fluorescence; series mostly up to 76.8 µM; activity change: at the top concentration. The text has this: National Center for Advancing Translational Sciences [NCATS]
NIH Chemical Genomics Center [NCGC]
U.S. Environmental Protection Agency [EPA]
National Institutes of Environmental Health Sciences [NIEHS]
National Toxicology Program [NTP]
Cell-based models are critical for drug discovery. Determining the natural cytotoxic effects resulting from test compounds is an essential research activity. A CellTox Green Cytotoxicity Assay to monitor cytotoxicity in real time of continues cell culture during 40 hours of the compound treatment was used to screen Tox21 10K library compounds in Hek293 cells. CellTox Green Cytotoxicity Assay is a nonlytic, homogeneous, biofluorescent method to measure cytotoxicity in cell culture after experimental manipulation. The assay system uses a proprietary asymmetric cyanine dye that is excluded from viable cells but preferentially stains the dead cell's DNA. […] Viable cells produce no appreciable increases in fluorescence. Therefore, the fluorescence signal produced by the binding interaction with dead cell DNA is proportional to cytotoxicity.
The mixture of Hek293 cell suspension and reagents were dispensed at 600cells/6 ul/well in 1536-well tissue culture treated black solid bottom plates using a Multidrop dispenser. After the assay plates were incubated at a 37 C/5% CO2 incubator for 5 hours, 23 nL of compounds dissolved in DMSO, positive and negative controls was transferred to the assay plate by a pintool work station. The plates were incubated at 37 C for 40 hours. The fluorescence intensity were measured at 0h, 8h, 16h, 24h, 32h and 40h time points using ViewLux plate reader during compound treatment.
For `COC(=O)C1=C(C)NC(C)=C(C(=O)OCC(C)C)C1c1ccccc1[N+](=O)[O-]` (stereo not given), the Potency result is “inactive”.
Same read-out and setting: to `Nc1c(Cl)cc(Cl)cc1Cl` belongs 21.6 µM (active).
On to `CN(C)[C@@H]1C(=O)C(C(N)=O)=C(O)[C@@]2(O)C(=O)C3=C(O)c4c(O)cccc4C[C@H]3C[C@@H]12`, for which the “activity change” value was -6.2% [at 35.3 µM, active compounds read high] (inactive).
`N=C1N=C(N)c2cc3ccccc3cc21`: the Potency is 54.9 µM (active).
As for `N=C1N=C(N)c2ccccc21`, the “activity change” value was 1.44% (inactive).
Consider `CC(C)=CCOc1ccc(/C=C/C(=O)c2ccc(OCC=C(C)C)cc2OCC(=O)O)cc1`, for which the “activity change” value is -0.223% [at 35.3 µM, active compounds read high] (inactive).
Still for that read-out and setting: as for `CN1CCC(Nc2ncc3ncnc(Nc4ccc(F)c(Cl)c4)c3n2)CC1`, the figure is 26.3% [at 35.3 µM, active compounds read high] (inactive).
Regarding `CC[C@H]1O[C@]2(CC[C@@H]1C)C[C@@H]1C[C@@H](C/C=C(\C)C[C@@H](C)/C=C/C=C3\CO[C@@H]4[C@H](O)C(C)=C[C@@H](C(=O)O1)[C@]34O)O2`, the Potency was 48.5 µM (active).
Regarding `CCC(Cl)C(Cl)C(Cl)CC(Cl)C(Cl)C(C)Cl` (stereo not given), the “activity change” value is 2.49% (inactive).
Regarding `Clc1ccc2cc3ccccc3cc2c1`, the “activity change” value is 9.89% (inactive).
Turning to `O=[N+]([O-])c1ccccc1Nc1ccccc1`, the “activity change” value was -2.33% (inactive).
On the same count and under the same terms, to `Cc1[nH]nc2c1N=C(c1ccccc1Cl)c1cc([N+](=O)[O-])ccc1N2` belongs -3.84% (inactive).
Same read-out and setting: to `NC(=O)CC[C@@H]1NC(=O)[C@H](Cc2ccccc2)NC(=O)[C@H](Cc2ccc(O)cc2)NC(=O)CCSSC[C@@H](C(=O)N2CCC[C@H]2C(=O)N[C@@H](CCCN=C(N)N)C(=O)NCC(N)=O)NC(=O)[C@H](CC(N)=O)NC1=O` belongs -6.18% [at 35.3 µM, active compounds read high] (inactive).
In the case of `[Cl][Bi]([Cl])([c]1ccccc1)([c]1ccccc1)[c]1ccccc1`, the Potency is 43.4 µM (active).
In the case of `CSc1ccc(C(=O)c2[nH]c(=O)[nH]c2C)cc1`, the “activity change” value is 1.03% [at 35.3 µM, active compounds read high] (inactive).
The same measure, in the same setting: to `CCOC(=O)c1nc(C(Cl)(Cl)Cl)n(-c2ccc(Cl)cc2Cl)n1` belongs 0.819% (inactive).
On the same count and under the same terms, as for `COCCCC/C(=N\OCCN)c1ccc(C(F)(F)F)cc1`, the figure is 2.53% [at 35.3 µM, active compounds read high] (inactive).
`CC1=C(C(=O)OC(C)C)C(c2cccc([N+](=O)[O-])c2)C(C(=O)OC2CN(C(c3ccccc3)c3ccccc3)C2)=C(N)N1` (stereo not given): the “activity change” value is 0.839% [at 35.3 µM, active compounds read high] (inactive).
On the same count and under the same terms, as for `NNc1nc(-c2ccccc2)cs1`, the figure is -17.2% (inactive); as for `O=C(O)c1c(Cl)cccc1Cl`, 1.02% (inactive).
As for `CC/C(=C(\c1ccc(O)cc1)c1ccc(OCCN(C)C)cc1)c1ccccc1`, the Potency was 55.1 µM (active).
Same read-out and setting: as for `CCCCCCCCCCCC[N+](C)(C)CCCCCCCCCCCC`, the figure is 17.4 µM (active); as for `CCCCCCCCOc1ccccc1C(=O)Nc1ccc(C(=O)OCC[N+](C)(CC)CC)cc1`, 23.9 µM (active).
For `Cc1cc(=O)oc2cc(N(C)C)ccc12`, the “activity change” value was 2.2% (inactive).
On the same count and under the same terms, as for `CCCCCCCCCCC=O`, the figure is -0.17% (inactive); as for `O=C(Nc1cccc(Cl)c1)OCC#CCCl`, -5.04% (inactive); as for `Cc1cccc(N(C)C(=S)Oc2ccc3c(c2)C2CCC3C2)c1` (stereo not given), -17.2% [at 35.3 µM, active compounds read high] (inactive).
On the same count and under the same terms, as for `C/C=C(\C)C(=O)OCc1ccccc1`, the figure is 2.99% (inactive); as for `CCCCCCCC(=O)[O-].CCCCCCCC(=O)[O-].[Zn+2]`, 9.06% [at 35.3 µM, active compounds read high] (inactive).
Same read-out and setting: as for `CCCC/C=C/CCCCO`, the figure is 15.1% (inactive).
Take `Cc1c(C)c2c(c(C)c1OC(=O)CCC(=O)O)CC[C@@](C)(CCC[C@H](C)CCC[C@H](C)CCCC(C)C)O2`: the “activity change” value was -3.92% (inactive).
For `CCOc1ccc2nc3cc(N)ccc3c(N)c2c1`, the “activity change” value is -5.26% [at 35.3 µM, active compounds read high] (inactive).
Same read-out and setting: as for `NC(=O)N1C(=O)C(C(=O)c2cc(Cl)cs2)c2cc(F)c(Cl)cc21` (stereo not given), the figure is 4.39% (inactive); as for `CNc1ccc(O)cc1`, 22.9% (inactive).
For `O=C1C=CC(=O)N1`, the Potency was 22.5 µM (active).
Still for that read-out and setting: to `C[C@@H](NCCCc1cccc(C(F)(F)F)c1)c1cccc2ccccc12` belongs 23.9 µM (active).
For the compound `CS(=O)(=O)CCNCc1ccc(-c2ccc3ncnc(Nc4ccc(OCc5cccc(F)c5)c(Cl)c4)c3c2)o1`, the “activity change” value is -17.4% [at 35.3 µM, active compounds read high] (inactive).
Same read-out and setting: as for `c1ccc(CSCc2ccccc2)cc1`, the figure is 3.62% (inactive); as for `CCCCC(CC)COC(=O)c1ccccc1C(=O)O` (stereo not given), -0.824% (inactive).
For `NC(=O)NS(=O)(=O)c1ccc(N)cc1`, the “activity change” value was -7.14% [at 35.3 µM, active compounds read high] (inactive).

These data come from PubChem BioAssay (Tox21).
